Consider eight compounds from PubChem BioAssay (NCI).

Compounds without any hit were thinned out: in the full panel of roughly 83,000, 20% have a hit.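 Negative percent growth values reflect cell death: -40 means 40% of the cells present at the start died, and -100 means all died.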 Unmarked numbers belong to inactive results. The source made the active and inactive calls. The calls were made as follows: active = growth percent below 10; inactive = the rest.

Test systems include NCI-H23 lung; NCI-H226 lung; NCI-H322M lung; HOP-62 NSCLC; NCI-H460 lung; HOP-92 NSCLC; NCI-H522 lung; A549/ATCC NSCLC; 786-0 renal; COLO 205 colon; DU-145 prostate; K-562 leukemia; MALME-3M melanoma; RXF 393 renal; SF-268 CNS; SF-295 CNS; SF-539 CNS; UACC-257 melanoma; M14 melanoma; MDA-MB-231 breast.
Common to all, as to experiment: NCI-60 one-dose screen, 48 h (100 = growth as untreated, 0 = no growth, -100 = all killed)
Holding throughout (details): 10 µM unless noted

As for `CC1=C(C(=O)c2ccccc2)C(c2cccc(Cl)c2Cl)n2c(nc3ccccc32)N1` (stereo not drawn), the growth with NCI-H23 lung is 63%; in the assay with NCI-H226 lung, 7.18% (active); in the assay with NCI-H322M lung it was 72%; in the assay on HOP-62 NSCLC, 14.9%; with NCI-H460 lung, 60.9%; in the assay on HOP-92 NSCLC, 18%. Moreover, the growth in the assay on NCI-H522 lung is 49.9%; with A549/ATCC NSCLC, 53.4%; in the assay on 786-0 renal, 37.9%; in the assay with COLO 205 colon, 82.3%; in the assay on DU-145 prostate it was 58.1%; with K-562 leukemia, 61.4%. The growth in the assay with MALME-3M melanoma is 57.9%; with RXF 393 renal, 42.8%; in the assay on SF-268 CNS it was 43.6%; with SF-295 CNS it was 63.3%; in the assay on SF-539 CNS, 16.6%; with UACC-257 melanoma it was 76.2%. Besides, in the assay on M14 melanoma, the growth was 81.8%.

In the case of `Cc1ccc2c(N)c(C(=O)Nc3ccc(-c4ccccc4)cc3)sc2n1`, the growth was 42.2% in the assay with NCI-H23 lung; 45.1% in the assay on NCI-H226 lung; 73.8% with NCI-H322M lung; 63.5% in the assay on HOP-62 NSCLC; 73% with NCI-H460 lung; 27.1% in the assay on HOP-92 NSCLC. In addition, the growth in the assay on NCI-H522 lung is 53.9%; in the assay with A549/ATCC NSCLC, 81.5%; in the assay with 786-0 renal, 69.3%; in the assay with COLO 205 colon, 90.9%; with DU-145 prostate it was 88.4%; in the assay on K-562 leukemia, 36.9%. Also, the growth with MALME-3M melanoma is 65.5%; with RXF 393 renal, 30.5%; with SF-268 CNS, 101%; in the assay with SF-295 CNS it was 45.6%; with SF-539 CNS, 67.7%; in the assay with UACC-257 melanoma, 61%. Besides, in the assay with M14 melanoma, the growth is 73.2%.

Consider `COc1cc2c(c(OC)c1OC)C(=O)CC(c1cccc(NC(=O)c3cccc(NC(=O)[C@H](C)NC(=O)OC(C)(C)C)c3)c1)O2` (stereo partly drawn), for which the growth in the assay on NCI-H23 lung was 70.4%; with NCI-H226 lung it was 53.1%; with NCI-H322M lung, 105%; in the assay on HOP-62 NSCLC it was 73.6%; in the assay on NCI-H460 lung it was 76.1%; in the assay with HOP-92 NSCLC, 74.4%. For the same compound, the growth in the assay with NCI-H522 lung is 21%; with A549/ATCC NSCLC, 59.9%; with 786-0 renal, 86.4%; with COLO 205 colon, 81.8%; in the assay on DU-145 prostate it was 61.7%; in the assay with K-562 leukemia, 40.7%. The growth in the assay with MALME-3M melanoma was 70.3%; with MDA-MB-231 breast, 69%; with RXF 393 renal, 90%; with SF-268 CNS it was 53.6%; in the assay with SF-295 CNS it was 65.9%; in the assay on SF-539 CNS it was 85.2%. The growth in the assay on UACC-257 melanoma was 77%; in the assay with M14 melanoma, 76%.

Consider `Cc1ccc2c(N)c(C(=O)Nc3ccc(OC(F)(F)F)cc3)sc2n1`, for which the growth in the assay on NCI-H23 lung was 47.6%; with NCI-H226 lung, 47%; with NCI-H322M lung, 82.5%; in the assay on HOP-62 NSCLC, 68.4%; with NCI-H460 lung, 77.8%; in the assay on HOP-92 NSCLC, 59.1%. The growth in the assay with NCI-H522 lung is 66.7%; in the assay with A549/ATCC NSCLC, 75.7%; in the assay on 786-0 renal, 97.5%; in the assay with COLO 205 colon it was 92.4%; in the assay on DU-145 prostate, 82.1%; in the assay with K-562 leukemia, 9.66% (active). Also, the growth is 75.3% in the assay with MALME-3M melanoma; 86.3% in the assay on RXF 393 renal; 98.9% in the assay with SF-268 CNS; 42.9% in the assay on SF-295 CNS; 36.5% in the assay on SF-539 CNS; 70% in the assay on UACC-257 melanoma. Further, the growth with M14 melanoma was 82.9%.

On to `CSc1ccc(C(=O)Nc2ccc3nnn(/C(C#N)=C/c4ccccn4)c3c2)cc1`, for which the growth in the assay with NCI-H23 lung is -77.8% (active); in the assay with NCI-H226 lung, -53.4% (active); in the assay with NCI-H322M lung, 57.9%; with HOP-62 NSCLC, -5.88% (active); in the assay on NCI-H460 lung it was -40.1% (active); in the assay on HOP-92 NSCLC, -24.8% (active). Also, the growth in the assay with NCI-H522 lung was -84.6% (active); in the assay with A549/ATCC NSCLC it was 15%; in the assay on 786-0 renal, -90.3% (active); in the assay on COLO 205 colon, -66.2% (active); in the assay on DU-145 prostate, -40.3% (active); with K-562 leukemia it was -9.85% (active). The growth in the assay on MALME-3M melanoma was -59.3% (active); in the assay with RXF 393 renal, -95.5% (active); with SF-268 CNS, 30.5%; with SF-295 CNS, 34.8%; in the assay on SF-539 CNS it was -92% (active); in the assay with UACC-257 melanoma, -38.9% (active). Also, in the assay with M14 melanoma, the growth is -73.2% (active).

As for `CSc1ccccc1NC(=O)c1ccc2nn(/C(C#N)=C/c3ccccn3)nc2c1`, the growth in the assay on NCI-H23 lung was -83.9% (active); with NCI-H226 lung, -96.8% (active); in the assay with NCI-H322M lung, 25.3%; in the assay with HOP-62 NSCLC it was 0.554% (active); in the assay with NCI-H460 lung, -36.9% (active); in the assay on HOP-92 NSCLC it was -23.8% (active). In addition, the growth was -92.7% (active) in the assay on NCI-H522 lung; 0.0722% (active) with A549/ATCC NSCLC; -96.5% (active) in the assay on 786-0 renal; -84% (active) with COLO 205 colon; -99.5% (active) in the assay on DU-145 prostate; -10.1% (active) in the assay on K-562 leukemia. For the same compound, the growth was -89% (active) in the assay on MALME-3M melanoma; -95.8% (active) with RXF 393 renal; 14.6% in the assay on SF-268 CNS; -21.9% (active) in the assay with SF-295 CNS; -93.1% (active) in the assay with SF-539 CNS; -91% (active) in the assay on UACC-257 melanoma. The growth with M14 melanoma was -88.1% (active).

For `Cc1c(C(=O)NNC(=O)c2ccc(Cl)cc2)nnn1-c1ccc(Br)cc1`, the growth in the assay on NCI-H23 lung was 102%; with NCI-H226 lung, 97.1%; with NCI-H322M lung, 91%; in the assay on HOP-62 NSCLC, 98.4%; in the assay on NCI-H460 lung it was 107%; with HOP-92 NSCLC, 91.6%. The growth in the assay with NCI-H522 lung was 97.6%; with A549/ATCC NSCLC, 100%; with 786-0 renal it was 98.8%; in the assay with COLO 205 colon it was 104%; in the assay with DU-145 prostate, 109%; in the assay on K-562 leukemia, 91.3%. The growth in the assay on MALME-3M melanoma was 93.8%; in the assay with RXF 393 renal it was 93.1%; with SF-268 CNS, 108%; in the assay with SF-295 CNS, 90.9%; in the assay with SF-539 CNS, 94.2%; in the assay on UACC-257 melanoma, 97.7%. In the assay with M14 melanoma, the growth was 98.8%.

`COc1ccc(/C=C2\C(=O)Nc3ccc(Cl)cc32)cc1OCc1ccccn1`: the growth was 31.6% in the assay with NCI-H23 lung; 15.6% with NCI-H226 lung; 56% in the assay with NCI-H322M lung; 14.6% in the assay on HOP-62 NSCLC; 26.4% with NCI-H460 lung; -12.7% (active) with HOP-92 NSCLC. Besides, the growth in the assay with NCI-H522 lung was 81.1%; in the assay with A549/ATCC NSCLC, 41%; with 786-0 renal, -18.6% (active); with COLO 205 colon it was 77.8%; in the assay on DU-145 prostate it was 57.5%; with K-562 leukemia it was 51.6%. Moreover, the growth with MALME-3M melanoma was 38.2%; in the assay with RXF 393 renal, 2.03% (active); in the assay with SF-268 CNS, 44%; with SF-295 CNS, 38.4%; with SF-539 CNS, -9.35% (active); with UACC-257 melanoma, 72.6%. The growth in the assay on M14 melanoma was 52.8%.
